{
  "source": "paper PMC4336329",
  "about": "(PLoS ONE, 2015)",
  "note": "In all, about 310,000 compounds went through this assay and about 14,000 (4.5%) showed an effect of 50% or more. The effect is printed as a negative number. Only a selection was taken, and strong results are over-represented in it overall.",
  "data": [
    {"molecular_target": "human ether-à-go-go-related gene (hERG) potassium channel (human, UniProt Q12809)", "sequence (Q12809 whole entry, looked up)": "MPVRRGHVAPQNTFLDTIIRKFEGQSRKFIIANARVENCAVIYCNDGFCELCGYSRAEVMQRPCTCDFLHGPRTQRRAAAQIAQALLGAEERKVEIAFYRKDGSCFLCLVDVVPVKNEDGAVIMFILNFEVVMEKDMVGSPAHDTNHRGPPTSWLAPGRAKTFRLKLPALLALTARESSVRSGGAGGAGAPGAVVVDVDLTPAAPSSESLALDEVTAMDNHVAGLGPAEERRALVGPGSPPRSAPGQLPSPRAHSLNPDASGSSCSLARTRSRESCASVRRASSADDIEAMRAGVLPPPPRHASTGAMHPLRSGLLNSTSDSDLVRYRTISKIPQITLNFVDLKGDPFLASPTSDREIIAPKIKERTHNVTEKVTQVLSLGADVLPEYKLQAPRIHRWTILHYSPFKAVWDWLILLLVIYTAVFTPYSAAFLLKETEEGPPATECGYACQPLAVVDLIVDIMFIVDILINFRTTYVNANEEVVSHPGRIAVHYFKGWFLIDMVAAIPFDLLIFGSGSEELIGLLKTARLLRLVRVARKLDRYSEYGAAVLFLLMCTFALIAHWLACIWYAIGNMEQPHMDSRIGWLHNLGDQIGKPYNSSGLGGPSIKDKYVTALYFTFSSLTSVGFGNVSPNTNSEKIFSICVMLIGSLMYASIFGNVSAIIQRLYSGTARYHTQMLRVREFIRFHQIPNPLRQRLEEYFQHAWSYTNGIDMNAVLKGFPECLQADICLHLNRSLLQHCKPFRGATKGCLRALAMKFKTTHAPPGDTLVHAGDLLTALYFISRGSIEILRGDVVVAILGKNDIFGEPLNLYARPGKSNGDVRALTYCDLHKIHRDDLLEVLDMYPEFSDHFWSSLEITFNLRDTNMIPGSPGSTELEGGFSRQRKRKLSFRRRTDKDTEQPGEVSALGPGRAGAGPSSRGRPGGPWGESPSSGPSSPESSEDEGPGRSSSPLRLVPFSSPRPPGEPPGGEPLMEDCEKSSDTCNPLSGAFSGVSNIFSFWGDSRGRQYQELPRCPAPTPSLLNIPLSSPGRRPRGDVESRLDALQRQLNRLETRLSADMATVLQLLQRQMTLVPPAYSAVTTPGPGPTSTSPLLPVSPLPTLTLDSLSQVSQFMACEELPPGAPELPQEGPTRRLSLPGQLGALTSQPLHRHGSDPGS", "assay": "primary screen, population patch clamp on CHO cells stably expressing hERG; higher = less effect of the substance", "units": {"hERG current change (%, negative = inhibition) at 10uM": "%"}, "values": [
      {"compound": "NC(=O)CC(NC(=O)Cc1ccc(Cl)cc1)c1ccc(NC2CC3CCC2C3)c([N+](=O)[O-])c1", "note": "(stereo not shown);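 note: peak tail current of the secondary pulse compared with the same well before compound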", "hERG current change (%, negative = inhibition) at 10uM": -3.01},
      {"compound": "CCOc1ccc(/C=C/C(=O)CCC(=O)O)cc1", "hERG current change (%, negative = inhibition) at 10uM": 13.5},
      {"compound": "Nc1nnc(SCC(=O)Nc2ccccc2N2CCOCC2)s1", "hERG current change (%, negative = inhibition) at 10uM": 3.88},
      {"compound": "Cc1ccc(NC(=O)C2(c3ccccc3)CCOCC2)c([N+](=O)[O-])c1", "hERG current change (%, negative = inhibition) at 10uM": -22.5},
      {"compound": "O=C(Nc1cc(F)ccc1F)c1cccc(-n2cnnn2)c1", "hERG current change (%, negative = inhibition) at 10uM": -18.3},
      {"compound": "O=C(Nc1ccccc1C(=O)NCCCN1CCOCC1)c1cccc([N+](=O)[O-])c1", "hERG current change (%, negative = inhibition) at 10uM": -52.7},
      {"compound": "CCCC1=Nc2cc(C(=O)NCc3ccco3)ccc2Sc2ccccc21", "hERG current change (%, negative = inhibition) at 10uM": 1.84},
      {"compound": "CC(C)CCn1c(=O)c2c(nc3n2CCCN3Cc2ccccc2)n(C)c1=O", "hERG current change (%, negative = inhibition) at 10uM": -37.7},
      {"compound": "O=C(CCC1CCCCC1)N1CCN(Cc2ccc3c(c2)OCO3)CC1", "hERG current change (%, negative = inhibition) at 10uM": -67.2},
      {"compound": "CC(C)CCNC(=O)c1ccc2c(Cl)c3c(nc2c1)CCC3", "hERG current change (%, negative = inhibition) at 10uM": 21.4},
      {"compound": "COC(=O)c1ccc2c(=O)n(Cc3ccc4c(c3)OCO4)c(SCC(=O)N3CCCC3)nc2c1", "hERG current change (%, negative = inhibition) at 10uM": -52.4},
      {"compound": "NC(=O)c1nc(-c2ccco2)nc2c1[nH]c(=O)n2-c1ccc(Cl)c(Cl)c1", "hERG current change (%, negative = inhibition) at 10uM": -9.13},
      {"compound": "COc1ccc2cc([C@@H](C)C(=O)[O-])ccc2c1.[Na+]", "hERG current change (%, negative = inhibition) at 10uM": -2.41},
      {"compound": "CC1CCc2sc(C(=O)NC3CCCCC3)cc2C1", "note": "(stereo not shown)", "hERG current change (%, negative = inhibition) at 10uM": -5.4},
      {"compound": "O=C(c1ccc(Cl)cc1)c1cc([N+](=O)[O-])ccc1N1CCOCC1", "hERG current change (%, negative = inhibition) at 10uM": -32.4},
      {"compound": "CC(NC(=O)CCCn1cc([N+](=O)[O-])cn1)c1ccccc1", "note": "(stereo not shown)", "hERG current change (%, negative = inhibition) at 10uM": -3.6},
      {"compound": "C=CCn1cc(C(=O)NCCOC)c(=O)c2cc(S(=O)(=O)N3CCCCCC3)ccc21", "hERG current change (%, negative = inhibition) at 10uM": -65.8},
      {"compound": "CC1CCN(S(=O)(=O)c2ccc(NC(=O)C3CSC4(C)CCC(=O)N34)cc2)CC1", "note": "(stereo not shown)", "hERG current change (%, negative = inhibition) at 10uM": -6.34},
      {"compound": "COc1cccc(N2CCN(C(=O)c3ccc(CS(=O)Cc4ccc(Cl)cc4)o3)CC2)c1", "note": "(stereo not shown)", "hERG current change (%, negative = inhibition) at 10uM": -41.8},
      {"compound": "O=C(CN1CCN(C/C=C/c2ccccc2)CC1)NCc1ccccc1", "hERG current change (%, negative = inhibition) at 10uM": -73.3},
      {"compound": "Cc1ccc(NC(=O)C(=O)NCc2ccc(/C=N/NC(=O)c3c(C)nc4cc(C)ccn34)o2)cc1", "hERG current change (%, negative = inhibition) at 10uM": -64},
      {"compound": "CCOc1ccccc1CN1CCC(n2nccc2NC(=O)CCCc2ccccc2)CC1", "hERG current change (%, negative = inhibition) at 10uM": -83.7},
      {"compound": "CC(C)C[C@H](NC(=O)N1c2ccccc2NC(=O)[C@@H]1C(C)C)C(=O)N[C@@H](Cc1ccccc1)C(=O)O", "hERG current change (%, negative = inhibition) at 10uM": -2.11},
      {"compound": "COc1ccccc1C(=O)NCC(=O)Nc1ccccc1", "hERG current change (%, negative = inhibition) at 10uM": 5.97},
      {"compound": "COc1ccc(C(=O)c2ccsc2N)cc1", "hERG current change (%, negative = inhibition) at 10uM": 3.5},
      {"compound": "O=c1c2[nH]c3ccc(Br)cc3c2ncn1Cc1ccncc1", "hERG current change (%, negative = inhibition) at 10uM": -4.79},
      {"compound": "Cl.O=C(c1ccccc1)N1CCN(CC(O)COc2cccc3ccccc23)CC1", "note": "(stereo not shown)", "hERG current change (%, negative = inhibition) at 10uM": -28.1},
      {"compound": "O=C(CN1CCN(C(=O)N2CCOCC2)CC1)Nc1ccc(Br)cc1", "hERG current change (%, negative = inhibition) at 10uM": -72.5},
      {"compound": "COc1cc(-c2cc(C(=O)Nc3nc4ccccc4s3)c3ccccc3n2)cc(OC)c1OC", "hERG current change (%, negative = inhibition) at 10uM": 35.9},
      {"compound": "O=C(C[n+]1cccc(O)c1)NCc1ccc(Cl)cc1.[Cl-]", "hERG current change (%, negative = inhibition) at 10uM": 24.2},
      {"compound": "O=C1OCCN1C(=O)[C@H]1[C@H](c2ccc([N+](=O)[O-])cc2)C(c2cccc(Cl)c2)=NN1c1ccccc1", "hERG current change (%, negative = inhibition) at 10uM": 5.99},
      {"compound": "COc1cccc2c1OCC(C(=O)Nc1nccs1)=C2", "hERG current change (%, negative = inhibition) at 10uM": -0.366},
      {"compound": "Cc1ccc(CNC(=O)CCCOc2cc(=O)n(C)c3ccccc23)o1", "hERG current change (%, negative = inhibition) at 10uM": -17.9},
      {"compound": "COc1ccc([N+](=O)[O-])cc1NC(=O)Nc1ccc(OC)c(OC)c1", "hERG current change (%, negative = inhibition) at 10uM": 8.37},
      {"compound": "CN(C(=O)COC(=O)c1ccc(Cl)c(S(=O)(=O)N2CCCCC2)c1)C1(C#N)CCCCC1", "hERG current change (%, negative = inhibition) at 10uM": -57.4},
      {"compound": "CCCCC(=O)NC(c1ccccc1Cl)c1ccc2cccnc2c1O", "note": "(stereo not shown)", "hERG current change (%, negative = inhibition) at 10uM": 15.2},
      {"compound": "O=C(CN1CCN(c2ccccc2F)CC1)c1ccc(O)cc1O", "hERG current change (%, negative = inhibition) at 10uM": 14.2},
      {"compound": "COc1cccc(NC(=O)CSc2nc3ccccc3c(=O)n2CCCC(=O)N2CCCC2)c1", "hERG current change (%, negative = inhibition) at 10uM": -67.3},
      {"compound": "CC(=O)CCCCn1cnc2c1c(=O)n(C)c(=O)n2C", "hERG current change (%, negative = inhibition) at 10uM": 20.7},
      {"compound": "Cc1ccc(-n2nc3c(=O)n(CC(=O)NCCc4ccc(Cl)cc4)nc(C)c3c2C)cc1", "hERG current change (%, negative = inhibition) at 10uM": -10.2},
      {"compound": "CC(=O)NN1C(=O)/C(=C/c2ccc(Br)o2)SC1=S", "hERG current change (%, negative = inhibition) at 10uM": 2.1},
      {"compound": "O=C(c1ccc(C(F)(F)F)cc1)N1CCN(c2ccc(N3CCOCC3)nn2)CC1", "hERG current change (%, negative = inhibition) at 10uM": -67.9},
      {"compound": "CC(=O)c1ccc(C(=O)N2CCCC(C(=O)c3cc(F)ccc3F)C2)s1", "note": "(stereo not shown)", "hERG current change (%, negative = inhibition) at 10uM": 2.88},
      {"compound": "COc1cc(-c2noc(C)c2C#Cc2ccsc2)cc(OC)c1OC", "hERG current change (%, negative = inhibition) at 10uM": 10.8},
      {"compound": "CCOC(=O)N1CCc2c(sc3ncn(C)c(=O)c23)C1", "hERG current change (%, negative = inhibition) at 10uM": 5.05},
      {"compound": "Cc1ccc(C)c(S(=O)(=O)N2CCCCC2CCNC(=O)C(=O)NCc2ccccn2)c1", "note": "(stereo not shown)", "hERG current change (%, negative = inhibition) at 10uM": -19.8},
      {"compound": "COc1ccc(CCC(C)NCc2ccc(C(F)(F)F)cc2)cc1", "note": "(stereo not shown)", "hERG current change (%, negative = inhibition) at 10uM": -66.3},
      {"compound": "Cc1ccc(S(=O)(=O)CC(=O)N2CCCCCC2)cc1", "hERG current change (%, negative = inhibition) at 10uM": 13.6},
      {"compound": "O=C(/C=C/c1ccc(F)cc1)N1CCCN(C(=O)/C=C/c2ccc(F)cc2)CC1", "hERG current change (%, negative = inhibition) at 10uM": -75.6},
      {"compound": "CCOC(=O)c1c(C)[nH]c(C)c1S(=O)(=O)NC(CC)CN1CCOCC1", "note": "(stereo not shown)", "hERG current change (%, negative = inhibition) at 10uM": 7.32},
      {"compound": "Cn1c(SCC(=O)N2CCCc3ccccc32)nc2cccnc21", "hERG current change (%, negative = inhibition) at 10uM": 9.85},
      {"compound": "O=C(NCc1ccc(Cl)cc1)C1CCN(c2cnccn2)CC1", "hERG current change (%, negative = inhibition) at 10uM": -59.9},
      {"compound": "COc1cccc(CNC(=O)CSc2nc3c(oc4ccccc43)c(=O)n2CC2CCCO2)c1", "note": "(stereo not shown)", "hERG current change (%, negative = inhibition) at 10uM": -36.4},
      {"compound": "Cc1nn(C(=O)CCC(=O)NCc2ccccc2Cl)c2ccccc12", "hERG current change (%, negative = inhibition) at 10uM": 15.2},
      {"compound": "CCOC(=O)N1CCN(CC(=O)Nc2c(C(=O)OC)[nH]c3ccccc23)CC1", "hERG current change (%, negative = inhibition) at 10uM": -10.2},
      {"compound": "Cc1nn(-c2ccccc2)c(C)c1/C=N/NC(=O)CSc1nnc(-c2ccccc2)n1-c1ccc(Cl)cc1", "hERG current change (%, negative = inhibition) at 10uM": 5.46},
      {"compound": "C=CCSc1nnc2n(-c3ccccc3OC)c(=O)c3c4c(sc3n12)CCC4", "hERG current change (%, negative = inhibition) at 10uM": -64.5},
      {"compound": "COc1cccc(C(=O)C2CCCN(Cc3cn[nH]c3C3CCCCC3)C2)c1", "note": "(stereo not shown)", "hERG current change (%, negative = inhibition) at 10uM": -32.1}
    ]}
  ]
}
